This is a sample that favours compounds with a hit; in the whole collection about 2.6% have one here.
TAG inh: inhibitors of triacylglycerol accumulation, primary screen, cell-based, uHTS, fluorescence, H9c2 | actives 0.66% (n = 230,000) | inhibition, % at 12.5 µM | H9c2 cells, Nile Red lipid (TAG) fluorescence; cells loaded with 200 µM oleic acid;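 active = pattern-corrected inhibition of lipid staining of at least 50% with the nuclear-stain viability signal not falling by more than 50%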
Cardio protect: cardioprotection against H2O2-induced cell death, primary screen, uHTS, H9c2 cells, ATPLite luminescence; H9c2 cardiomyocytes, H2O2 injury protection, 2 h; protection from H2O2 cell death, % at 20 µM; actives 0.63% (n = 360,000);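 active = compounds giving at least 50% protection of heart cells from peroxide-induced death in the single-dose screen, raw or plate-pattern-corrected value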
Gli-Sufu block: Gli-Sufu pathway antagonists, primary screen, luciferase luminescence, Sufu-KO-LIGHT cells, uHTS. Sufu-KO-LIGHT fibroblasts, Gli luciferase reporter luminescence. inhibition, % at 5 µM. actives 0.74% (n = 340,000). AID 588413, 2011;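 active = inhibition above about 55%, limit read from the data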
697 NFkB inh: inhibitors of PMA/ionomycin-induced NF-kB reporter, 697 cells, primary screen, B-cell NF-kB inhibitor project, cell-based, luminescence, uHTS. inhibition, % at 4 µM. 697 B-cell NF-kB luciferase reporter, 16 h. AID 435022, 2010. actives 0.33% (n = 330,000); in the data active = inhibition above about 35%
Jurkat NFkB inh: inhibitors of induced NF-kB luciferase reporter, primary screen, TCR NF-kB activation inhibitor project, cell-based, luminescence, uHTS; Jurkat, PMA/ionomycin-induced NF-kB luciferase reporter; actives 0.53% (n = 330,000); inhibition, % at 4 µM; in the data active = inhibition above about 50%
NR2F2 inh: NR2F2 transcriptional activity inhibitors, primary screen, cell-based, luciferase reporter, HEK293T, luminescence | COUP transcription factor 2 (Homo sapiens), P24468 | HEK293T NGFI-A luciferase reporter | inhibition, % at 8.6 µM | actives 0.7% (n = 370,000) | AID 686940, 2013;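 active = inhibition above a per-plate cutoff, mean inhibition of test wells between control levels plus 3 SD, cut at about 38% in these data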;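 also: cells cotransfected with COUP-TFII expression vector driving the NGFI-A reporter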
Target sequence (P24468 whole entry, looked up): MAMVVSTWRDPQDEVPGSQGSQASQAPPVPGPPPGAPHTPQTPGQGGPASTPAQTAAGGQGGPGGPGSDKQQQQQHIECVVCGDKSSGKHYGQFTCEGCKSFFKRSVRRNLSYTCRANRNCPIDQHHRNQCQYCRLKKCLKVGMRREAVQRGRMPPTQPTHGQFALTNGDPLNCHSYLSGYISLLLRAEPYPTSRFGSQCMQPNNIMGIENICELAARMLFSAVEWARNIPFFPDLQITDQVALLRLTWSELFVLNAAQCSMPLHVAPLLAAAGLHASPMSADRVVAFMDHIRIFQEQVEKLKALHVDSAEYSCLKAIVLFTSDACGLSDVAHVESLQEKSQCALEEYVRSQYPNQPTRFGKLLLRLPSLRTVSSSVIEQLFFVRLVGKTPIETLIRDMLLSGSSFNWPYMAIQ
VP16 Luc counter: Gal4-VP16 luciferase reporter inhibitors, counter-screen for COUP-TFII antagonist project, cell-based, luminescence, HEK293; shares compounds with NR2F2 inh; inhibition, % at 8.5 µM; actives 25% (n = 2,500); AID 687007, 2013; in the data active = inhibition above about 13%
NR2F2 inh conf: NR2F2 transcriptional activity inhibitors, confirmation, cell-based, luciferase reporter, HEK293, triplicate; actives 45% (n = 2,500); HEK293 NGFI-A luciferase reporter, luminescence; shares compounds with NR2F2 inh; AID 687008, 2013; inhibition, % at 8.5 µM;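 active = mean inhibition over three repeats above a set limit taken from the earlier primary screen, cut at about 38% in these data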
A number is an active result; - = inactive; . = not tested or not shown.

SMILES	TAG inh	Cardio protect	Gli-Sufu block	697 NFkB inh	Jurkat NFkB inh	NR2F2 inh	VP16 Luc counter	NR2F2 inh conf
Cc1cc(-c2n[nH]c(=S)n2N=Cc2c3ccccc3cc3ccccc23)n[nH]1	.	.	.	.	.	-	.	.
COC(=O)[C@]12C[C@H](CC(=O)N3CCC(c4ccccc4)CC3)C(=O)N(CCc3ccc(OC)c(OC)c3)C1=C[C@H](C(C)C)O[C@@H]2C1CC1	.	.	.	.	.	-	.	.
O=C(Nc1nc2cc3c(cc2s1)OCCO3)c1ccco1	-	-	-	-	-	69	-	-
COc1ccc2cc3c(N)nn(C(=O)c4ccccc4Cl)c3nc2c1	-	-	-	-	-	45.2	23.0	-
O=C(NCCc1ccccc1Cl)[C@@H]1CCCN1C(=O)[C@H](Cc1cccnc1)NC(=O)N1CCOCC1	.	.	.	.	.	-	.	.
COC(=O)[C@]12C[C@H](CC(=O)NCc3ccc(C)o3)C(=O)N(Cc3ccco3)C1=C[C@H](C1CCCC1)O[C@@H]2C	.	.	.	.	.	-	.	.
C[C@H]1[C@@H](N)CC[C@@]23CCCN2C(=O)CCC[C@@H]13	.	.	.	.	.	-	.	.
CCOc1ccccc1-n1c(SCC(=O)Nc2ccccc2C(=O)O)nc2ccccc2c1=O	.	-	-	-	-	56	23	-
Cn1c(=O)n(C)c2cc([N+](=O)[O-])c(N3CCN(C(=O)c4ccccc4Cl)CC3)cc21	.	-	-	-	-	45	-	-
COc1ccc(NC(=O)CN(C)C(=O)c2cccc(S(=O)(=O)N3CCN(c4ccc(F)cc4)CC3)c2)cc1	-	-	-	.	.	45.9	-	-
COc1cc(OC)c2c(-c3ccccc3)cc(=O)oc2c1C(CCN1CCOCC1)c1ccc(N(C)C)cc1 (stereo not drawn)	-	-	-	-	.	-	.	.
CCN(CC)S(=O)(=O)c1ccc(/C=C/C(=O)Nc2cccc(F)c2)cc1	.	-	-	-	-	38	-	-
COC(=O)[C@]12C[C@H](CC(=O)NCCC(C)C)C(=O)N(CCC3=CCCCC3)C1=C[C@H](C(C)C)O[C@@H]2C1CC1	.	.	.	.	.	-	.	.
Cc1ccc(-n2nc3c(=O)n(C(C)C(=O)NCCC4=CCCCC4)nc(C)c3c2C)cc1 (stereo not drawn)	.	-	-	-	-	71.0	-	61.9
Cc1ccc2nc(NC(=O)C3CCN(S(=O)(=O)c4cccs4)CC3)sc2c1	.	-	-	-	-	56.8	-	-
CC1=CC(=O)C(C2CCCCC2)=C/C1=N\OS(=O)(=O)c1ccccc1	.	.	.	.	.	48	-	-
CC(C)NC(=O)C1(C)CCCCN1Cc1ccc(OCc2ccccc2)cc1 (stereo not drawn)	-	-	.	.	.	40.5	-	-
COc1cccc(N2CCN(c3c4c(nc5ncnn35)CCC4)CC2)c1	.	-	-	-	-	55	-	-
COc1ccc(-c2cc3nc(NCc4ccc(N(C)C)cc4)n(C)c(=O)c3s2)cc1OC	-	-	.	.	.	39	-	56
CCn1cc(C(=O)NCc2cccc(F)c2)c(=O)c2cc(F)c(N3CCN(C(=O)c4ccco4)CC3)cc21	-	54.8	-	-	-	38.3	-	-
Cc1cc(/C=C2\SC(=S)N(C)C2=O)c(C)n1-c1ccc(O)cc1	-	-	-	-	-	84	68	98
COc1ccc(CN2CCC(C(=O)Nc3ccc(Oc4ccccc4)nc3)CC2)cc1F	-	-	-	-	-	48	-	-
Cc1cccc(-n2ncc3c2CCCC3NC(=O)C2(C(N)=O)CC2)c1C (stereo not drawn)	.	-	63	-	-	66	-	52
COc1cc(-c2nnc(SCC(=O)N3C(C)CCCC3C)o2)cc(OC)c1OC (stereo not drawn)	.	.	.	.	.	-	.	.
c1cncc(-c2nc3ccccc3[nH]2)c1	.	-	-	-	-	-	.	.
SMILES	TAG inh	Cardio protect	Gli-Sufu block	697 NFkB inh	Jurkat NFkB inh	NR2F2 inh	VP16 Luc counter	NR2F2 inh conf
COC[C@@H](OC(C)=O)[C@H]1OCc2ccccc2[C@@H]1/C=C/c1ccccc1	.	.	.	.	.	-	.	.
O=C(CCc1ccccc1)N[C@H]1[C@@H](OC(=O)c2cccnc2)CCC[C@@]12C(=O)N(Cc1ccccc1)c1ccccc12	.	.	.	.	.	-	.	.
C/C(=N\NC(=O)CSCc1ccc([N+](=O)[O-])cc1)c1ccccc1	-	-	-	-	-	-	.	.
O=C1N(CC[C@@H](O)c2ccccc2)CCC12CCC(c1ccccc1)CC2 (stereo partly drawn)	.	.	.	.	.	-	.	.
Cc1nc2ccc(NC(=O)c3cccs3)cc2c(=O)n1Cc1ccc(Cl)cc1	.	-	-	-	-	59	-	46
S=C(Nc1cc(Cl)cc(Cl)c1)NC(c1ccccc1)c1ccccc1	.	.	.	.	.	57	-	-
COc1ccc(CNC(=O)Cc2nn(C)c(=O)c3ccccc23)cc1	-	-	-	-	-	49	-	-
CCOc1ccc(Oc2ccccc2NC(=O)CSCC(=O)Nc2cc(C)on2)cc1	-	-	-	-	-	50	-	38
Cc1nc2ccccc2n1Cc1ccccc1	.	-	-	-	-	-	.	.
Cc1cc(C)n2nc(SCc3cccc(S(=O)(=O)N(C)C)c3)nc2n1	.	-	-	-	-	-	.	.
O=S1(=O)c2c(NCc3ccco3)cccc2Oc2ccccc2CN1Cc1cn(Cc2ccccc2C(F)(F)F)nn1	.	.	.	.	.	-	.	.
Cc1cc(/C=C2/C(=O)NN(c3ccccc3)C2=O)c(C)n1-c1cccc(O)c1	.	-	-	-	-	41	-	39
CN(c1cccc(NC(=O)c2ccc(N(C)S(=O)(=O)c3ccccc3)cc2)c1)S(C)(=O)=O	-	-	-	-	-	63	-	-
COc1cccc(CNc2nc3cc(-c4ccsc4)sc3c(=O)n2C)c1OC	-	-	.	.	.	66	-	46
COc1ccc2cc3c(N)nn(C(=O)Cc4c[nH]c5ccccc45)c3nc2c1	-	-	-	-	-	41.6	23.9	-
COc1ccccc1NS(=O)(=O)c1cc(NC(=O)c2ccc(Cl)nc2)ccc1Cl	.	-	-	-	-	68	15	60
COC(=O)[C@@H](Cc1ccccc1)N[C@H](/C=C/c1ccccc1)[C@@H](O)Cc1ccccc1	.	.	.	.	.	-	.	.
CC(C)(C)c1ccc(Oc2ccc(N)cn2)cc1	-	-	-	-	-	78	76	67
CN(C(=O)CNC(=O)c1ccccc1OCC(=O)Nc1ccc(I)cc1)c1ccccc1	.	.	.	.	.	-	.	.
CCc1ccn2cc(-c3cc(-c4ccccc4)no3)nc2c1	-	-	56	-	-	88	18	67
Cc1ccc(S(=O)(=O)N(CCCN2CCCC2=O)Cc2cc3c(C)ccc(C)c3[nH]c2=O)cc1	.	-	-	-	-	-	.	.

From PubChem
